# From PubChem
# Shown are actives, neighbours in structure and some others; about 4.7% of the full set was active somewhere.
# DRD3 agonist = activates the human D3 dopamine receptor | AID 652048 | P35462 | max activation, % | 410,000 tested, 0.58% active | D3R DiscoveRx beta-arrestin cells, luminescence, 90 min; in the data active = max activation above about 30%; also: 0% is about no effect
# Target sequence (P35462 whole entry, looked up): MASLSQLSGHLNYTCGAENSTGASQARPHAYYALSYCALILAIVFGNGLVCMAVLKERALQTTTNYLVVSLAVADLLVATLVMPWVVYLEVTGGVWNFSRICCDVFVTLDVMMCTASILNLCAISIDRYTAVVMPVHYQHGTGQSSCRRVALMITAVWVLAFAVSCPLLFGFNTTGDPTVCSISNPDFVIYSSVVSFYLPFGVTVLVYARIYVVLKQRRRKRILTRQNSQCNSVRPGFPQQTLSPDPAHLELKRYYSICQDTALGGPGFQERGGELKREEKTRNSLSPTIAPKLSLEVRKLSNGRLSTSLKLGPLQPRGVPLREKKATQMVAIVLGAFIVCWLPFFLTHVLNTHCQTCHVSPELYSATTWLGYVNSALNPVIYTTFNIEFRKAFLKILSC
#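 Agonist-mode cell screen: cells plated at 1500/well and incubated overnight at 37 °C, then exposed to library compounds for 90 min at 37 °C. Detection reagent was added for 30–60 min at room temperature, and luminescence was read.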
# D3 antag = antagonists of human D3 dopamine receptor; 360,000 tested, 2.5% active; AID 652054; max response, negative = inhibition, %; D3R cells, DiscoveRx beta-arrestin luminescence, antagonist mode; active compounds read low; P35462; in the data active = max response below about -50%; inconclusive = no clear call, values can overlap the other calls; also: % is scaled to controls: 0 for no effect and ±100 for the full control effect
#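 Cells expressing the human receptor were seeded at 1500 cells/well, incubated overnight at 37 degrees C in 5% CO2, then exposed to library compounds with dopamine controls for 90 minutes at 37 degrees C before luminescent detection.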
# HepG2 viability = kills HepG2 cells in TGF-b inhibitor counter-screen; HepG2 CAGA-GFP viability, ATP luminescence, 18 h; Potency, µM (highest dose often 46.1 µM), for the others: at the highest dose activity change, negative = cytotoxicity, actives largely listed as cytotoxic; 410,000 tested, 0.76% active; AID 588856; also: potency is read from the fitted curve at half-maximal effect
#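 HepG2 CAGA-GFP cells (1000/well, DMEM with 1% FBS) received compound, then TGF-beta at 500 pg/mL final, and were incubated 18 hours at 37 degrees C. Viability was read by CellTiter-Glo luminescence. Media-only wells were set as complete cell-killing and DMSO as no toxicity.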
# S2 tox = reduces viability in counter-screen for ATXN expression inhibitors | S2 cells (HEK-293 line with an ATXN2-luciferase reporter) viability, CellTiter-Fluor protease fluorescence, 24 h | Potency, µM (doses to about 56.7 µM), usual class: cytotoxic | 400,000 tested, 0.49% active | AID 651635; also: potency is read from the fitted curve at half-maximal effect; nearly all actives have a fitted effect of over 40% in size
# TGFb inhibitor = inhibitors of TGF-b signaling; HepG2 CAGA-GFP TGF-b/SMAD3 reporter, GFP fluorescence, 18 h; TGF-beta stimulated, 500 pg/mL final; Potency, µM (series often up to 46.1 µM), for the others: at the highest dose activity, negative = inhibition, actives largely listed as inhibitors; 410,000 tested, 1.2% active; also: potency is read from the fitted curve at half-maximal effect; % is scaled to controls: 0 for no effect and ±100 for the full control effect; nearly all actives have a fitted effect of over 65% in size
#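 Smad-responsive CAGA-GFP expression was quantified in HEPG2 cells exposed to compounds and 500 pg/mL final TGF-beta for 18 h at 37 degrees C; unstimulated wells defined full inhibition.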
# ATXN2 expr inh = inhibitors of ATXN2 expression; Potency, µM (series often up to 57 µM), inactives show at the highest dose activity change, negative = inhibition, hits mostly inhibitors; HEK-293 ATXN2-luciferase reporter, luminescence, 24 h; 360,000 tested, 0.72% active; also: potency is read from the fitted curve at half-maximal effect; % is scaled to controls: 0 for no effect and ±100 for the full control effect; nearly all actives have a fitted effect of over 55% in size
#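 qHTS (up to 57 uM final) was run with 24 h compound exposure of reporter cells at 37 °C. Each well was multiplexed: SteadyGlo luminescence measured ATXN2-luciferase expression after a fluorogenic Gly-Phe-AFC viability readout (25 uM final).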
# Starred values were filed as active, the others as inactive; i = inactive; ? = inconclusive; nt = no result shown; [ ] = dose if it differs, or a comment. Unless noted, calls follow the shape of the dose curve; as a rule, active = well fitted curve in the direction sought with a large enough effect; inconclusive = small, poorly fitted or top-dose-only effect, or another doubt; inactive = no such curve, though single readings can be large; an effect the other way counts as inactive or inconclusive.
SMILES,DRD3 agonist,D3 antag,HepG2 viability,S2 tox,TGFb inhibitor,ATXN2 expr inh
COc1ccccc1NC(=O)Cn1c(=O)n(CCC(=O)NCC2CCCO2)c(=O)c2cc(OC)c(OC)cc21 (stereo unspecified),-2,nt,-6%,i,8%,-12%
O=C(CN1CCC(n2nnc3cc(F)ccc32)CC1)Nc1ccccc1N1CCOCC1,-5,-55*,-25%,i,-10%,-1%
Cc1ccc2c(c1)CN(CCNC(=O)C(C)Oc1ccccc1)CC(C)O2 (stereo unspecified),nt,nt,nt,i,nt,nt
O=C(O)c1cccc(-n2sc3ccccc3c2=O)c1,-2,?,-38%,?,?,-24%
CCOc1ccccc1NS(=O)(=O)c1ccc(-c2cnc(C3CC3)o2)cc1,-3,-9,-31%,i,4.5µM*,nt
CCCCNc1cc(NC2CCCCC2)c2c3c(onc13)-c1ccccc1C2=O,-21,nt,-1%,i,-15%,0%
Oc1cnc2ccccc2c1CN1CCOCC1,-3,-77*,-14%,i,10%,0%
Clc1ccc2nc[nH]c2c1,nt,nt,-41%,nt,-21%,nt
S=C(Nc1ccccc1)N1CCCCCC1,0,15,-1%,i,-1%,4%
O=C(CN1C(=O)C2(SCC(=O)N2c2ccc(Cl)cc2)c2ccccc21)NCCc1ccccc1 (stereo unspecified),-3,nt,0%,i,6%,12%
CC1=NN(c2ccccc2)C(=O)/C1=C\C=C\c1ccccc1,3,-5,-56%,?,8.9µM*,?
CCN(CC(O)c1cccc(O)c1)C(=O)C12CC3CC(CC(C3)C1)C2 (stereo unspecified),-1,-78*,-34%,i,-27%,nt
CC(=O)N1[C@H](C)C=C[C@]1(Cc1ccccc1)C(=O)O,31*,8,-15%,i,5%,1%
CC(=O)Nc1ccc(S(=O)(=O)NCc2ccc(C(=O)NCCN(C)Cc3ccccc3)cc2)cc1,-11,?,-27%,i,-5%,2%
C[C@@H]1C/C=C/C=C/C=C/C=C/[C@H](O[C@@H]2O[C@H](C)[C@@H](O)[C@H](N)[C@@H]2O)C[C@@H]2O[C@](O)(C[C@@H](O)C[C@H]3O[C@@H]3/C=C/C(=O)O1)C[C@H](O)[C@H]2C(=O)O,7,nt,nt,i,nt,nt
COc1cccc(CC(=O)Nc2ccc3c(c2)c(=O)n(C)n3-c2ccc(C(C)(C)C)cc2)c1,-8,-58*,7%,?,?,-39%
O=C1NC(=Nc2ccccc2)S/C1=C\c1cccn1-c1ccccc1,-5,-70*,-28%,?,-21%,19%
CCN(c1ccc(OC)cc1)S(=O)(=O)c1nnc(NC(=O)c2ccco2)s1,-12,0,0%,i,-10%,-3%
O=C1Nc2ccc(F)cc2C12Nc1ccccc1-c1nnc(SCc3ccccc3)nc1O2 (stereo unspecified),-37,-81*,-31%,i,?,-7%
CCCc1nc2ccccc2c(C(=O)OCC(=O)N2CCc3ccccc32)c1CC,70*,83,4%,?,?,-3%
CC(=O)Nc1ccc(S(=O)(=O)N2CCN(c3cc(C(F)(F)F)ccn3)CC2)cc1,-1,-10,-14%,i,-21%,-14%
CCCCCOc1ccc(NC(=O)CSc2cccc3cccnc23)cc1,-11,-13,20µM*,i,?,-38%
Cc1ccc(-n2ccnc(NCCc3ccc(S(N)(=O)=O)cc3)c2=O)cc1C,-8,nt,-34%,i,?,-2%
COc1ccc(OC)c(NC(=O)Cn2cc(C(=O)c3ccc(Cl)cc3)c(=O)c3cc(OC)ccc32)c1,-26,nt,0%,i,2%,2%
Cc1c(Cl)sn(-c2ccc(Cl)cc2)c1=O,-2,-52*,-140%,30µM*,?,8.9µM*
SMILES,DRD3 agonist,D3 antag,HepG2 viability,S2 tox,TGFb inhibitor,ATXN2 expr inh
C=CCn1c(SCC(=O)Nc2ccc(C(=O)O)cc2)nc2scc(-c3ccccc3)c2c1=O,-8,-71*,-14%,i,?,-23%
COc1ccc(C(=O)c2[nH]c(N)c(C(=O)NCCc3c[nH]c4ccccc34)c2-c2ccccc2Br)cc1,7,10,nt,nt,nt,?
CCC(=O)N1CCc2cc(Br)cc(S(=O)(=O)NCCc3cccc(C)c3)c21,-30,nt,-17%,nt,11µM*,nt
O=C(Nc1nc2n(n1)C(c1ccc(F)cc1)C=C(c1ccccc1)N2)c1ccco1 (stereo unspecified),1,nt,-17%,i,-8%,2%
Cc1ccccc1OCc1ccc(-c2nc(C#N)c(N3CCN(c4ccccc4)CC3)o2)o1,6,nt,-1%,nt,4%,nt
Nc1c(C(=O)NCc2ccc(F)cc2)c2nc3ccccc3nc2n1CCCN1CCOCC1,-4,0,18µM*,i,?,?
CCCCC(CC)Cn1c(N)c(C#N)c2nc3ccccc3nc21 (stereo unspecified),-2,14,14µM*,i,?,-18%
O=C1C=C(O)c2cccc3cccc1c23,-9,-76*,-13%,i,-2%,7%
CCCCC1=CC2=C(c3ccco3)C(=O)C(C)(OC(=O)c3ccc(OC)cc3)C(=O)C2=CN1CCCOC(C)C (stereo unspecified),-18,-83*,-14%,?,-5%,-29%
CCN(CC)S(=O)(=O)c1cccc(-c2nnc(SCc3nnc(-c4ccccc4)o3)n2C)c1,-2,-50*,3%,?,1%,1%
CO/N=C/c1ccc(Sc2ccc(C)cc2)c([N+](=O)[O-])c1,-10,-2,-4%,i,0%,2%
Cc1sc2nc(CN(C(=O)c3cccs3)C3CCCC3)[nH]c(=O)c2c1C,-1,-13,-21%,i,-18%,13%
Clc1ccccc1CN(Cc1ccccc1)c1ncnc2nc[nH]c12,1,-64*,-111%,i,?,3%
CCOc1ccc(-n2c(=O)c3c4c(sc3n(CC(=O)Nc3cccc(C(F)(F)F)c3)c2=O)CCCCC4)cc1,4,nt,3%,i,-13%,4%
O=C(NCCc1ccccc1)C1CCCN1C(=O)Nc1ccccc1 (stereo unspecified),-13,1,11%,i,2%,nt
CCCC1N=C2c3ccccc3N=C(SCC(=O)NCCc3ccc(Cl)cc3)N2C1=O (stereo unspecified),-6,nt,-36%,?,0%,8%
CCC1CN(S(=O)(=O)c2cc(-c3onc(C)c3C)ccc2C)c2cc(Cl)ccc2O1 (stereo unspecified),4,nt,-20%,nt,-12%,nt
O=C(N/N=C/c1ccc(Br)s1)c1c[nH]c2ccccc12,-21,-55*,-31%,i,-4%,19%
COc1ccc(OCCN(C)Cc2ccccc2)cc1,-6,?,-5%,i,-24%,7%
Cc1ccc2[nH]cc(C(c3ccccc3)c3cccs3)c2c1 (stereo unspecified),-6,nt,16µM*,?,13µM*,?
